For 40 molecules, outcome and AC50 results are on record in PubChem BioAssay (EPA / NIEHS).

Molecules are shown by their SMILES. Results filed as inconclusive are left out. Active and inactive are the calls of the source. The calls were made as follows: active = hit-call score of the fitted dose curve at least 0.9, where 1 is the maximum; inconclusive = response in the unintended direction; inactive = score below 0.9.

Oxysterols receptor LXR-beta (Homo sapiens), sequence (P55055 whole entry, looked up, the tested form may be a part): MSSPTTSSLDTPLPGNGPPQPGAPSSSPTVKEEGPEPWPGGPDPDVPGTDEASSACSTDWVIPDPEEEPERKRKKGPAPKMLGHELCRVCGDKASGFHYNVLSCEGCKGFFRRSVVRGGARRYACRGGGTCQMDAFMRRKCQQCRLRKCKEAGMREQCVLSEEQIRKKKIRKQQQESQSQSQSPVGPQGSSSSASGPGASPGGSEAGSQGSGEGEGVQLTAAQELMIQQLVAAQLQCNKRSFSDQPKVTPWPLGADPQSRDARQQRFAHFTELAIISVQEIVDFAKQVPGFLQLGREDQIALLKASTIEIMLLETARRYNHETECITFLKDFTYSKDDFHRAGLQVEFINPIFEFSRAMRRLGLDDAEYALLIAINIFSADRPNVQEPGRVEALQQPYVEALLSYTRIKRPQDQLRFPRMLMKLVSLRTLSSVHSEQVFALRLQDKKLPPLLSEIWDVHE

The target in the experiment is Oxysterols receptor LXR-beta (Homo sapiens) (UniProt P55055). Put plainly: ATG_LXRb_TRANS: Attagene TRANS-FACTORIAL HepG2 Assay for human Liver X Receptor beta (LXRb) (AID 2282981). Particulars: HepG2 Attagene TRANS GAL4-LXRb reporter, mRNA. The procedure:
ATG_TRANS is a cell-based, multiplexed-readout assay that uses HepG2, a human liver cell line, with measurements taken at 24 hours after chemical dosing in a 24-well plate.ATG_LXRb_TRANS is one of 30 assay component(s) measured or calculated from the ATG_TRANS assay. It is designed to make measurements of mRNA induction, a form of inducible reporter, as detected with fluorescence intensity signals by Reverse transcription polymerase chain reaction (RT-PCR) and Capillary electrophoresis technology.Data from the assay component ATG_LXRb_TRANS was analyzed into 1 assay endpoint. This assay endpoint, ATG_LXRb_TRANS, was analyzed in the positive analysis fitting direction relative to DMSO as the negative control and baseline of activity. Using a type of inducible reporter, measures of mRNA for gain-of-signal activity can be used to understand the reporter gene at the transcription factor-level as they relate to the gene NR1H2. Furthermore, this assay endpoint can be referred to as a primary readout, because this assay has produced multiple assay endpoints where this one serves a reporter gene function. To generalize the intended target to other relatable targets, this assay endpoint is annotated to the nuclear receptor intended target family, where the subfamily is non-steroidal.
Human liver HepG2 cells are transiently transfected with multiple reporter transcription units (MRTUs) in 6-well plates using FuGene 6 reagent (Roche; 3 ml FuGene/1 mg DNA). The MRTU constructs are regulated by a cis-regulating element (promoter). […] A major difference between the CIS and TRANS system is that in CIS activities of endogenous TFs are measured, whereas the TRANS assay evaluates changes in activities of exogenous, chimeric NR-Gal4 proteins. […] At the end of 24 hour incubation, total RNA was isolated using TriZol reagent (Invitrogen). The isolated RNA is then reverse-transcribed using oligo(dT) primer and Mo-MLV reverse transcriptase (Invitrogen) with DNAse I (Ambion) treatment for 30 min. The one-tenth of the produced cDNA was amplified by PCR using Taq DNA polymerase (Invitrogen) and two reporter sequence-specific primers. The PCR products were fluorescently labeled by primer extension with 6-arboxyfluorescein (6-FAM) 5'-labeled reporter sequence-specific primer (2 min at 95 C, 20 s at 68 C and 10 min at 72 C) and these products were digested with 5U of HpaI (New England Biolabs) for 2h at 37 C. The fragments were purified using Qiaquick PCR columns (Qiagen), analyzed on an ABI 3130xL genetic analyzer (Applied Biosystems) with peak positions identified by using a set of X-rhodamine (ROX)-labeled MapMarker1000 molecular weight standards (BioVentures). The raw capillary electrophoresis data was processed using Attagraph software (Attagene).
As for `NC(=O)O`, the molecule was classed as inactive.
On to `CCC(=O)C(CC(C)N(C)C)(c1ccccc1)c1ccccc1` (stereo not given), for which the result was inactive.
Regarding `CC(C#N)CCC#N` (stereo not given), the outcome was inactive.
Regarding `O=P(O)(O)CN(CP(=O)(O)O)CP(=O)(O)O`, the molecule was classed as inactive.
As for `Nc1ccc(-c2ccc(N)c(Cl)c2)cc1Cl`, the molecule was classed as inactive.
Still for that read-out and setting: next, `Cc1cc(=O)[nH]o1`: “inactive”.
Same read-out and setting: the result for `O=C(O)C(Cl)(Cl)Cl` reads “inactive”; that for `COP(=O)(OC)OC`, “inactive”; that for `CC12CC1(C)C(=O)N(c1cc(Cl)cc(Cl)c1)C2=O` (stereo not given), “inactive”.
With `CCOP(=O)(CN(CCO)CCO)OCC`, the outcome was inactive.
Still for that read-out and setting: the result for `Cl/C=C/Cl` reads “inactive”.
The same measure, in the same setting: next, `CCOC(=O)Nc1cccc(OC(=O)Nc2ccccc2)c1`: “inactive”; `CCC[CH2][Sn]([CH2]CCC)([CH2]CCC)[O]C(=O)c1ccccc1`: “inactive”; `CCC(C)c1cccc(C(C)CC)c1O` (stereo not given): “inactive”.
Consider `C[C@]12CCC(=O)C[C@@H]1CC[C@@H]1[C@@H]2CC[C@]2(C)[C@@H](O)CC[C@@H]12`, for which the molecule was classed as inactive.
On the same count and under the same terms, the result for `Cc1ccccc1C(=O)Nc1cccc(OC(C)C)c1` reads “inactive”.
For `CCOP(=S)(OCC)Oc1ccc(S(C)=O)cc1` (stereo not given), the molecule was called inactive.
Same read-out and setting: next, `C=CC(=O)N(C)C`: “inactive”; `CCOP(=S)(OCC)SCCS(=O)(=O)CC`: “inactive”.
The term AC50 denotes the concentration giving half of the maximal activity seen. As to `CCOP(=S)(OCC)SCSP(=S)(OCC)OCC`, the AC50 is 18.9 µM (active).
For the molecule `O=C/C=C/c1ccccc1`, the result was inactive.
As to `Clc1ccc(C2(Cn3cncn3)CC(Br)CO2)c(Cl)c1` (stereo not given), the result was inactive.
Consider `CNC(=O)O/N=C/C(C)(C)S(C)=O` (stereo not given), for which the molecule was classed as inactive.
On to `O=C1C2(Cl)C3(Cl)C4(Cl)C(Cl)(Cl)C5(Cl)C3(Cl)C1(Cl)C5(Cl)C24Cl` (stereo not given), for which the call was inactive.
On the same count and under the same terms, next, `ClC1(Cl)C2(Cl)C3(Cl)C4(Cl)C(Cl)(Cl)C5(Cl)C3(Cl)C1(Cl)C5(Cl)C24Cl` (stereo not given): “inactive”; `COP(=S)(OC)Oc1c(Cl)cc(C)cc1Cl`: “inactive”.
With `O=C(Cl)c1ccc(Cl)cc1`, the result was inactive.
For the molecule `COc1cc(-c2ccc(N)c(OC)c2)ccc1N`, the outcome was inactive.
With `C[C@H]1O[C@@H](O[C@H]2[C@@H](O)C[C@H](O[C@H]3[C@@H](O)C[C@H](O[C@H]4CC[C@@]5(C)[C@H](CC[C@@H]6[C@@H]5CC[C@]5(C)[C@@H](C7=CC(=O)OC7)CC[C@]65O)C4)O[C@@H]3C)O[C@@H]2C)C[C@H](O)[C@@H]1O`, the molecule was classed as inactive.
For `CC(=[OH+])/C=C(/C)[O-].CC(=[OH+])/C=C(/C)[O-].CC(=[OH+])/C=C(/C)[O-].[Al]`, the call was inactive.
The same measure, in the same setting: the result for `C[C@@H]1C[C@@H]([C@H](O)CC2CC(=O)NC(=O)C2)C(=O)[C@@H](C)C1` reads “inactive”; that for `CC1(C)CCC(Cc2ccc(Cl)cc2)C1(O)Cn1cncn1` (stereo not given), “inactive”; that for `CN(C)N=O`, “inactive”.
For the molecule `CCC(C)(C)c1ccc(O)c(C(C)(C)CC)c1`, the AC50 was 23.6 µM (active).
`O=c1[nH]c(=O)[nH]c(=O)[nH]1`: the result was inactive.
On the same count and under the same terms, the result for `C[C@]12CC[C@H](O)CC1=CC[C@@H]1[C@@H]2CC[C@]2(C)C(=O)CC[C@@H]12` reads “inactive”; that for `Nc1ccc(N=Nc2ccc(-c3ccc(N=Nc4c(S(=O)(=O)O)cc5cc(S(=O)(=O)O)c(N=Nc6ccccc6)c(O)c5c4N)cc3)cc2)c(N)c1`, “inactive”; that for `CC(=O)C=C(C)C`, “inactive”.
On the same count and under the same terms, next, `ClCc1cccnc1`: “inactive”.
On to `CCN(CC)C(=O)Cl`, for which the outcome was inactive.
